Assay outcomes as filed in PubChem BioAssay.
Hits are enriched below; roughly 2.4% of the tested compounds scored in any of these assays.
D2 ag-1 = human D2 receptor agonism in beta-arrestin assay | AID 624465 | 360,000 tested, 0.084% active | P14416 | activation, % (concentration not given with the values) | DiscoveRx PathHunter D2 beta-arrestin, luminescence, 90 min; 100% = 57 uM dopamine signal; in the data active means activation above about 40%; inconclusive means between about 15% and that limit
Target sequence (P14416 whole entry, looked up): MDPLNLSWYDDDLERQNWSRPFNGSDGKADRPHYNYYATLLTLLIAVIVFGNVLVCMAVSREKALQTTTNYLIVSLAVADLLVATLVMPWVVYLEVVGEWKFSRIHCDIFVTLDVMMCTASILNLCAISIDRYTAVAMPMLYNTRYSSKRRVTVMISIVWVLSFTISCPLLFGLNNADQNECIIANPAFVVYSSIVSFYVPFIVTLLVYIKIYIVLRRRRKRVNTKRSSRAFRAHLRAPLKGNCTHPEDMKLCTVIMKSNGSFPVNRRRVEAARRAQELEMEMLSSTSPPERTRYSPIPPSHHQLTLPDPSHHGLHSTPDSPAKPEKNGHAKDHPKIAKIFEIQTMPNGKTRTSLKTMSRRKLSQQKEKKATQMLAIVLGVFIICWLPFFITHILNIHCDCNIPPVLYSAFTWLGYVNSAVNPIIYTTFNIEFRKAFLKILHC
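DiscoveRx PathHunter D2 beta-arrestin cells (2,100/well) attached overnight, then compound-stimulated 90 min at 37 C in HBSS/10 mM HEPES/0.1% Tween-20 buffer; beta-galactosidase complementation read by luminescence after 1 h at ambient temperature. Dopamine 57 uM final (EC100) as control.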
D2 ag-2 = agonists of human D2 dopamine receptor; P14416; HEK293 T-REx D2 cells, calcium flux agonist mode; activation, % at 2 µM; 340,000 tested, 0.53% active; AID 485358;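 active means activation over 3 SD above normal in the single-dose calcium agonist read, cut at about 30% in these data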; further: 0% is about no effect
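Tetracycline-induced HEK293 Trex cells with D2 receptor force-coupled to calcium signaling, plated overnight at 30 C and loaded with no-wash calcium dye. Calcium flux read kinetically for 180 s after compound addition; responses flag agonists.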
D2 antagonist = antagonizes the human D2 dopamine receptor; P14416; HEK293 TREx D2 cells, calcium flux, dopamine EC80; inhibition, % at 10 µM; 340,000 tested, 2% active; AID 485344; in the data active means inhibition above about 30%; inactive means below that, where a call was filed; further: 0% is about no effect
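Read-out: kinetic calcium fluorescence (1 cycle/s) in inducible HEK293 T-REx D2 cells after an EC80 dopamine addition that followed 180 s compound preincubation. Loss of the dopamine response indicates antagonism.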
D2 PAM-1 = D2 dopamine receptor (human) potentiation; HEK293 T-REx D2, calcium flux, EC20 dopamine potentiation; potentiation, % at 10 µM; 340,000 tested, 0.34% active;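 active means potentiation over 3 SD above the plate norm, cut at about 30% in these data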; further: 0% is about no effect
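Cells plated with tetracycline inducer and held overnight at 30 C; calcium dye loaded 30–90 min at room temperature; baseline taken, compound added and read 180 s; EC20 dopamine then added and read 180 s.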
D2 PAM-2 = positive allosteric modulators of human D2 dopamine receptor | DiscoveRx D2 beta-arrestin cells, luminescence, 90 min; 100% = 57 uM dopamine signal | potentiation, % (test concentration not listed) | 360,000 tested, 0.23% active; in the data active means potentiation above about 50%; inconclusive means mostly about 30% to 49%
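D2 cells co-treated with compound plus 50 nM dopamine (EC20) for 90 min at 37 deg C to detect potentiation. Beta-arrestin recruitment was read as enzyme-fragment luminescence after 1 h at ambient temperature. Full response was set by 57 uM dopamine.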
* hit, by the source's call; ? = inconclusive; . = no result shown.

SMILES	D2 ag-1	D2 ag-2	D2 antagonist	D2 PAM-1	D2 PAM-2
CCN(CC)S(=O)(=O)c1cc(-c2ccc(=O)n(C(C)C(=O)Nc3cccc(C#N)c3)n2)ccc1C (stereo not drawn)	.	0.2	.	-16.9	.
Clc1cccc(CN2CCN(c3nc4nonc4nc3NC3CC3)CC2)c1	-2.2	0.4	37.7*	8.3	-3.1
CC(=O)N1CCN(C(=O)c2ccc(Cl)c(S(=O)(=O)N3CCCCCC3)c2)CC1	1.4	0.6	31.9*	7.0	-6.1
CCN(CC)c1ccc2cc(C(=O)NCc3ccc(F)cc3)c(=N)oc2c1	.	46.2*	2.3	-8.7	.
CCOC(=O)c1[nH]c2ccccc2c1NC(=O)c1cc(OC)cc(OC)c1	.	-0.3	.	-1.9	.
CCC(c1nnnn1C1CCCC1)N1CCN(c2ccccc2F)CC1 (stereo not drawn)	-0.5	-1.2	4.3	-13.8	-6.4
COc1cc2cnc(-c3ccccc3)c(-c3cccc(C(F)(F)F)c3)c2cc1OC	?	-0.6	-2.0	1.3	161.6*
Cc1sc2ncn(CC(=O)Nc3ccc(F)cc3F)c(=O)c2c1S(=O)(=O)N1CCC(C)CC1	.	0.4	.	-5.9	.
CN(CC(=O)NC(=O)NCc1ccccc1)CC(=O)Nc1ccc(Cl)c(C(F)(F)F)c1	3.4	-0.4	35.2*	12.4	-9.9
CCc1cccc(NC(=O)c2nnn(Cc3ccc(SC)cc3)c2N)c1	.	0.4	.	0.2	.
O=[N+]([O-])c1ccc(Sc2nnnn2-c2ccccc2)c(Cl)c1	13.1	-1.0	35.5*	-6.2	29.9
O=C(Nc1cccc(/C=C/c2ccccn2)c1)c1ccc(-n2cncn2)c([N+](=O)[O-])c1	7.3	-0.3	20.5	-13.6	62.8*
COc1ccc(C(=O)c2nccc3cc(OC)c(OC)cc23)cc1OC	?	0.0	-15.6	15.0	94.5*
CCOC(=O)C1CCCN(C(=O)CSc2ccccc2)C1 (stereo not drawn)	-0.7	-0.1	3.8	-7.5	-6.0
O=C(CCc1nc2cccnc2n1Cc1cccs1)Nc1cccc(Cl)c1	.	0.1	.	-10.4	.
COc1ccc(-c2cc(C)no2)cc1S(=O)(=O)NCCCN1CCCCCC1	-2.6	0.0	33.7*	-2.4	-35.1
Cc1ccsc1C(=O)Nc1ccccc1N1CCOCC1	-3.0	0.2	38.4*	-8.1	10.3
Cc1ccc(SCCOCCN2CC(C)OC(C)C2)cc1 (stereo not drawn)	-2.1	-0.4	20.1	21.1	-22.7
COc1ccc(C(CNC(=O)C(C)Oc2ccc(Br)cc2)N2CCCCC2)cc1 (stereo not drawn)	-5.0	0.6	78.1*	-22.2	-6.2
CCNc1ccc(-c2nc(-c3ccco3)no2)cc1[N+](=O)[O-]	.	1.4	.	-13.6	.
CCn1nnnc1NCc1ccc(Cl)cc1	-0.5	0.6	46.7*	13.7	-6.2
COc1ccc(C2CC(c3ccc(Cl)cc3)Nc3nc(NC(=O)c4ccco4)nn32)cc1 (stereo not drawn)	0.6	-0.1	-1.8	1.2	1.8
Cn1cc(CNCCCn2ncc3ccccc32)c(-c2ccccc2F)n1	-3.8	1.0	37.2*	-20.3	-27.1
COc1ccc2[nH]c(=O)c(CN(C(=O)c3cccc(Cl)c3)c3ccccc3C)cc2c1	.	-1.0	.	-0.5	.
COc1cccc(CNC(=O)CN2C(=O)N(c3cc(C)ccc3C)S(=O)(=O)c3ccccc32)c1OC	.	0.5	.	-1.7	.
SMILES	D2 ag-1	D2 ag-2	D2 antagonist	D2 PAM-1	D2 PAM-2
Cc1ccc(Nc2c(-c3ccc(C)o3)nc3ncccn23)cc1	8.1	0.8	-7.2	12.8	5.2
CC(=O)Nc1sc2c(c1-c1nc3ccccc3s1)CCN(C(C)C)C2	-6.4	47.5*	-6.7	-2.3	-18.4
CCc1nnc(NC(=O)COc2ccc(N(C)S(=O)(=O)c3ccc(C)cc3)cc2)s1	-11.8	11.6	39.9*	-7.7	-12.9
COC(=O)C1=C(C(=O)c2ccc(C)cc2)C(c2ccc(O)c(OC)c2)n2nnnc2N1 (stereo not drawn)	-2.9	0.8	15.0	-2.7	14.6
Cc1cc2ccc(C)c(C)c2nc1SCC(=O)c1cccs1	-2.6	1.7	60.4*	-7.5	-7.5
CNC(=O)c1nn(-c2ccc(Cl)cc2)ccc1=O	-13.6	0.3	33.4*	3.1	-21.4
O=C(NCc1cccc(F)c1)c1ccccc1NC(=O)c1nsc2ccccc12	.	0.0	.	9.4	.
C=CCn1c(SCC(=O)Nc2ccc(OC)cc2)nc2c([nH]c3ccccc32)c1=O	0.0	1.0	33.1*	11.4	-0.2
Cc1nnc(NCc2ccccc2)c2c1nnn2Cc1ccccc1Cl	.	0.1	.	.	.
CS(=O)(=O)N1CCC(C(=O)N2CCN(c3cccc(Cl)c3)CC2)CC1	3.1	0.2	7.4	.	-3.6
CN1CCN(S(=O)(=O)c2ccc(SCCOc3ccccc3)nc2)CC1	-3.5	-0.7	8.5	-2.4	-8.4
N/C(=N\OC(=O)c1ccc(Cl)cc1)c1cccnc1	?	0.3	8.4	-10.4	26.6
O=C1C(=Cc2ccncc2)CCCc2ccccc21	-3.8	.	.	.	-9.5
O=C(Cn1nc([N+](=O)[O-])nc1Br)NC(c1ccccc1)c1ccccc1	4.8	-1.4	6.5	5.3	58.0*
O=C(Nc1cc(Cl)cc(Cl)c1)N1CCCN(Cc2ccccc2)CC1	2.4	0.1	86.6*	-24.9	-32.4
CSc1ccc2c(c1)N(CCC1CCCCN1C)c1ccccc1S2 (stereo not drawn)	-3.5	1.5	98.1*	-28.6	-30.7
Cc1nnsc1C(=O)Nc1ccc(S(=O)(=O)N2CCCCC2)cc1	3.7	0.7	3.6	-2.4	-9.9
CCOc1ccc(-c2cccc(NS(=O)(=O)c3c(C)cc(C)cc3C)c2)nn1	.	-0.9	.	1.7	.
Fc1ccc(OCCOCCN2CCCC2)cc1	2.7	.	.	.	-4.6
COc1ccc(NC(=O)CSc2nc3c(cc2C#N)CN(C)CC3)cc1	-1.9	-0.2	19.0	-21.0	-18.2
CCOc1ccccc1-c1nc(CN2CCCN(C(=O)c3ccco3)CC2)c(C)o1	-6.4	-1.1	32.8*	-24.1	-51.3
C/C(=N\NC(=O)c1ccncc1)c1cccc(NC(=O)c2ccc(C(C)(C)C)cc2)c1	6.9	0.2	25.1	11.2	15.2
CC(C)(C)C(=O)N1CCc2cc(-c3csc(N)n3)ccc21	10.0	-0.1	-8.7	33.4*	-13.6
Cc1nc2nc(SCC(=O)NCCCN3CCCCCC3)nn2c(C)c1Cc1ccccc1	-3.9	-0.3	-6.3	5.3	-10.5
CCOCCCNC(=O)c1cc2c(=O)[nH]c3ccccc3c2s1	?	38.6*	58.4*	-13.3	8.4
Cc1ccc(NC(=O)C2C3C=CC4(O3)C2C(=O)N(CCCN2CCOCC2)C4C(=O)NC2CCCCC2)cc1Cl (stereo not drawn)	4.7	1.3	31.1*	2.2	-8.3
Cc1ccc2c(c1)-c1nc(-c3ccc4c(c3)NC(=O)CO4)cc(-c3ccc(F)cc3)c1CO2	.	0.2	.	12.5	.
COc1ccc(C2C(C(=O)O)CCC(=O)N2c2ccc(OC)cc2)cc1 (stereo not drawn)	-2.1	0.0	17.6	3.5	-7.3
CC(C)N1C(=O)C(O)(c2c[nH]c3ccccc23)c2ccccc21 (stereo not drawn)	.	-1.0	.	3.0	.
